Drawing on PubChem BioAssay (NCI), this text covers growth for 15 compounds.

SMILES strings stand for the structures. The panel holds about 83,000 compounds, 20% with a hit somewhere; the sample as a whole holds those more often.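 In brief: 96-well plates, 48 h treatment, single concentration, percent growth endpoint.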 Calls of active or inactive are those of the source. How the source made its calls: active means growth percent below 10; inactive means the rest.

In the assay the test system is MDA-MB-468 breast. As to the kind of experiment: NCI-60 one-dose screen, 48 h (100 = growth as untreated, 0 = no growth, -100 = all killed). As to conditions: 10 µM unless noted.
Take `Nc1cc2c3c(cccc3c1)C(=O)N(CCN1CCCC1)C2=O`: the growth is 40.2% (inactive).
For `O=S(=O)(O)c1ccc(Cl)c(Cl)c1` the value was 115% (inactive); for `COc1cc(CNCCCCCCN2C(=O)c3cccc4cccc(c34)C2=O)ccc1O`, 47.2% (inactive).
Turning to `CC(=O)O[C@H]1Cc2c([nH]c3ccccc23)[C@@H](c2ccc(Cl)cc2)N1C(=O)CCNC(C)(C)C`, the growth was 8.31% (active).
Next, `CCN(CCNc1ccc(C)c2sc3cc(Cl)ccc3c(=O)c12)CC(C)(C)O`: -19.3% (active).
For `Oc1c(Cl)cc(Cl)c2ccc(Cn3cc(-c4ccc(C(F)(F)F)cc4)nn3)nc12` the value was 39.6% (inactive).
For `C(=C1c2ccccc2-c2ccccc21)c1ccccn1` the value was 22.4% (inactive); for `CCCCCCC(=O)C(C)C`, 98.8% (inactive); for `CN1CCN(C(=O)/C=C/c2ccc([N+](=O)[O-])o2)CC1`, 77.4% (inactive).
`CC1(C)C(=O)/C(=C\c2ccco2)C[C@]2(C)[C@H]3CC=C4[C@@H]5C[C@](C)(C(=O)O)CC[C@]5(C)CC[C@@]4(C)[C@]3(C)CC[C@@H]12`: the growth was -47.2% [100 µM] (active).
For `COc1ccc(C(=O)/C=C/c2ccc(Cl)cc2)cc1S(N)(=O)=O`, the growth is 57.3% (inactive).
Next, `O=C(N/N=C/c1ccc(Br)s1)c1[nH]c2ccc(Br)cc2c1-c1ccccc1`: -5.18% (active); `Clc1ccc(C(Cn2ccnc2)OCc2ccsc2Cl)c(Cl)c1` (stereo not given): 9.75% (active); `CC/C(=N\Nc1nc2ccccc2n1C)c1ccccn1`: -14.5% (active).
For `O=C(CN1CCOCC1)Nc1ccc(Cn2nnc3c2C(=O)c2nnn(Cc4ccc(NC(=O)CN5CCOCC5)cc4)c2C3=O)cc1`, the growth was -61.7% (active).
